# Assay results from PMC7862700, “An all-to-all approach to the identification of sequence-specific readers for epigenetic DNA modifications on cytosine”.
# Assays:
# Test in all cases: DAPPL (digital affinity profiling via proximity ligation, sequencing); 10 mM Tris-HCl pH 7.5, 50 mM NaCl, 1 mM DTT, 4% glycerol, room temperature, 30 min; GST-TFs on glutathione beads, 16-mer random dsDNA library, 0.1% formaldehyde crosslink after washing; high values mean tight binding
# Conditions in all cases: protein: recombinant; tags: N-terminal GST; dsDNA, one strand shown
# ERG = biological target: T1, ERG (Homo sapiens, UniProt P11308 1-479)
# T1 sequence: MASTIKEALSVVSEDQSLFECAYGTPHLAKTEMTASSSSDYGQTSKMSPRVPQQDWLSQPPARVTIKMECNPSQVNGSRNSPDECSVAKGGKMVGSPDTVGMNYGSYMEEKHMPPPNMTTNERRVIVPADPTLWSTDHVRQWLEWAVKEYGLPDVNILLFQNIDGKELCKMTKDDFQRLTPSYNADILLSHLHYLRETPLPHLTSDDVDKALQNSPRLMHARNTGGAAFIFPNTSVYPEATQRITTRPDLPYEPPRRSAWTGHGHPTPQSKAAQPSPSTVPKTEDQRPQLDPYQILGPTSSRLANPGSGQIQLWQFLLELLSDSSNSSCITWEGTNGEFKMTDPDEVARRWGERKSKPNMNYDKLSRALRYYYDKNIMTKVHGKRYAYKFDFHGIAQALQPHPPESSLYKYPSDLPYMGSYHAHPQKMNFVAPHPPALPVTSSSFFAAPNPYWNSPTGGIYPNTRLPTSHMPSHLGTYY
# In short: (§1)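 The binding signal reported is, for every hexamer, its read frequency for a factor over its read frequency for the tag-only sample. Reads came from pools of yeast-expressed, GST-fused human transcription factors on glutathione beads, barcoded with DNA and mixed with that sample, which were incubated with 200 nmole of a random double-stranded 16-mer DNA library in Tris/NaCl/DTT/glycerol buffer at room temperature for 30 min. After washing, the pools were crosslinked with 0.1% formaldehyde, proximity-ligated with BsaI/T4 ligase for 1 h at 37 °C, PCR-amplified and sequenced on an Illumina NextSeq500.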
# ELF1 = ELF1 (Homo sapiens, UniProt P32519 1-619)
# Sequence of ELF1 (P32519 whole entry): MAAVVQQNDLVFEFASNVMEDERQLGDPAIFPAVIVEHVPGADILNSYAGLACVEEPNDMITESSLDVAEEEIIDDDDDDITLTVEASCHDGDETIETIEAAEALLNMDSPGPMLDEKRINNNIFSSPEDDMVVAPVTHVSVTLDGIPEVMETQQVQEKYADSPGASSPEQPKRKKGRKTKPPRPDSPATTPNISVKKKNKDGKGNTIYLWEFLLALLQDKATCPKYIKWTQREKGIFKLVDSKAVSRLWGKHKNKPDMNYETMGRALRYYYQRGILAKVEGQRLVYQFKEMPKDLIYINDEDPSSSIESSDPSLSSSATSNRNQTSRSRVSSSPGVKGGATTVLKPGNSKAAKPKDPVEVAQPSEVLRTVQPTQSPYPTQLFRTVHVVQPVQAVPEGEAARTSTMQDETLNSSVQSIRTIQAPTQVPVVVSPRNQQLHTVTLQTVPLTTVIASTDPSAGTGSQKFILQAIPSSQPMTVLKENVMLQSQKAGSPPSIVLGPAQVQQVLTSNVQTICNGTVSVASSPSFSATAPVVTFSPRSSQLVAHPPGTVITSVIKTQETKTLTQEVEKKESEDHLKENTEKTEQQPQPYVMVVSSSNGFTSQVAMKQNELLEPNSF
# In short: as §1
# SPIB = SPIB (Homo sapiens, UniProt Q01892 1-262)
# Sequence of SPIB (Q01892 whole entry): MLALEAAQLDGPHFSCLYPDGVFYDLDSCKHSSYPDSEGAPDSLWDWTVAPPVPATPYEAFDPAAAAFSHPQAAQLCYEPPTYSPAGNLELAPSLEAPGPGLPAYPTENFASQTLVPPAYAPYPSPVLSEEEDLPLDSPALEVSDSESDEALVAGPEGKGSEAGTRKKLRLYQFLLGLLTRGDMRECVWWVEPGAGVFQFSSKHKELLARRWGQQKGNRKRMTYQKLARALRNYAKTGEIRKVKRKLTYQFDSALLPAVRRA
# In short: as §1
# ELK3 = biological target: T2, ELK3 (Homo sapiens, UniProt P41970 1-407)
# T2 sequence: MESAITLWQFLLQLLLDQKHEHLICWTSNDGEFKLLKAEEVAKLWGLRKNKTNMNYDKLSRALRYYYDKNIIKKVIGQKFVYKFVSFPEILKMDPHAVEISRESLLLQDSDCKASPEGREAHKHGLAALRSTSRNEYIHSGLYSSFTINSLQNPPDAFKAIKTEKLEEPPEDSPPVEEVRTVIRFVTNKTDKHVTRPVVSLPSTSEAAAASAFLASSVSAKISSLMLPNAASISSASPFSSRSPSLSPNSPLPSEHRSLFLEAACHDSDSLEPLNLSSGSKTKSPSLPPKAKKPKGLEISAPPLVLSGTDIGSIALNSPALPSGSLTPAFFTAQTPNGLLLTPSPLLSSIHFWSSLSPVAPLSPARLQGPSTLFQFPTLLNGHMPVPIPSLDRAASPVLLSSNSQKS
# In short: as §1
# ETV1 = ETV1 (Homo sapiens, UniProt P50549 1-477)
# Sequence of ETV1 (P50549 whole entry): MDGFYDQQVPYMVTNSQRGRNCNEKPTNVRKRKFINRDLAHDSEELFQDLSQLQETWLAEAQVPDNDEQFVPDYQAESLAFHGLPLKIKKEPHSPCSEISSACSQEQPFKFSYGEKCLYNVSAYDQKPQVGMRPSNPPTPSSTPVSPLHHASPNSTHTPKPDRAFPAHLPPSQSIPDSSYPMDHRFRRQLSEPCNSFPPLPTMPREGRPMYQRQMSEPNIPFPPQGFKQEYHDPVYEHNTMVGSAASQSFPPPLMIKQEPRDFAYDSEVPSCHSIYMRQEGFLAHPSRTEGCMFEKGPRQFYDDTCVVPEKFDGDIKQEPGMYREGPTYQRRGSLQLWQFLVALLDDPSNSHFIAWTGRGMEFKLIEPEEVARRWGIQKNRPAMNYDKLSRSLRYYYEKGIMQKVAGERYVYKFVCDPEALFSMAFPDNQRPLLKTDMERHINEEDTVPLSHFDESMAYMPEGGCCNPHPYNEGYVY
# In short: as §1
# ERF = biological target: T3, ERF (Homo sapiens, UniProt P50548 1-548)
# T3 sequence: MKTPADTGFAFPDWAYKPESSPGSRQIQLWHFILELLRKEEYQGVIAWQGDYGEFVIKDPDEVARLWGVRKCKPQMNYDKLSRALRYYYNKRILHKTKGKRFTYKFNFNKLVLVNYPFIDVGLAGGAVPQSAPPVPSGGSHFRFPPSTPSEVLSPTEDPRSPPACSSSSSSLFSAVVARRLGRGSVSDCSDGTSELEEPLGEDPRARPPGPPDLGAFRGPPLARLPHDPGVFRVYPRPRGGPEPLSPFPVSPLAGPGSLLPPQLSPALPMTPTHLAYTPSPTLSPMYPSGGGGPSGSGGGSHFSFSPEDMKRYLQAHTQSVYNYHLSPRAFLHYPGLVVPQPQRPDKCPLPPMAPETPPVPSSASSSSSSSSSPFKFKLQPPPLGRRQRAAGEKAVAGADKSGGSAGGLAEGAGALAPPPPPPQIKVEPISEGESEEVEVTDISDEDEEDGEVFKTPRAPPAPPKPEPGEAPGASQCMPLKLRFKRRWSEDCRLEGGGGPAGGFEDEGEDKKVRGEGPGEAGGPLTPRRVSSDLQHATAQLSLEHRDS
# In short: as §1
# ETV3L = biological target: T4, ETV3L (Homo sapiens, UniProt Q6ZN32 1-361)
# T4 sequence: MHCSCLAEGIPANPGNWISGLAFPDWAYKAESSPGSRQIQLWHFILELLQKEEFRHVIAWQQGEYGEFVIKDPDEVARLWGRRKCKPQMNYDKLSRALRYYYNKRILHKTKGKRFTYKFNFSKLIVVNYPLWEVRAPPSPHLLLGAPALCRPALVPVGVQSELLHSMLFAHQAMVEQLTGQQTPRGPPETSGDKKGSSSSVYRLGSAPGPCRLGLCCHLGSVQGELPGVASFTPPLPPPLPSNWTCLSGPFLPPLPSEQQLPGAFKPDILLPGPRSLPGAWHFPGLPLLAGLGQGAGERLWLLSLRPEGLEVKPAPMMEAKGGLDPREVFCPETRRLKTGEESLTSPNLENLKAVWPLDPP
# In short: as §1
# ETV3 = biological target: T5, ETV3 (Homo sapiens, UniProt P41162-2 1-143)
# T5 sequence: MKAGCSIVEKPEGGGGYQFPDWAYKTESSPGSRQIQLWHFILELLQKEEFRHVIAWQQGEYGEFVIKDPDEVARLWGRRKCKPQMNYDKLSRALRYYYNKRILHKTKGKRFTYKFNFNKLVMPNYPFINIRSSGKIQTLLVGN
# In short: as §1
sequence,measurement,setting,value
CTCGGG,binding signal,ERG,"1.03 fold enrichment (6-mer frequency, TF over GST control)"
same,binding signal,ELF1,"1.09 fold enrichment (6-mer frequency, TF over GST control)"
same,binding signal,SPIB,"1.03 fold enrichment (6-mer frequency, TF over GST control)"
same,binding signal,ELK3,"1.05 fold enrichment (6-mer frequency, TF over GST control)"
same,binding signal,ETV1,"1.03 fold enrichment (6-mer frequency, TF over GST control)"
same,binding signal,ERF,"1.02 fold enrichment (6-mer frequency, TF over GST control)"
same,binding signal,ETV3L,"1.09 fold enrichment (6-mer frequency, TF over GST control)"
same,binding signal,ETV3,"1 fold enrichment (6-mer frequency, TF over GST control)"
